Measured values from the supplement of paper PMC12669032.

Tests used:
Assay in all cases: growth AUC relative to DMSO control (median of replicates) (fraction); higher = more growth (less inhibition), active = hit call of the paper
Settings in all cases: 20 µM; 24 h;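 active = AUC reduced over 20% with Padj below 0.05 in at least 2 of 3 replicates; inactive = otherwise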
Akkermansia muciniphila = test system: Akkermansia muciniphila
Procedure, shortened: (§1)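 Hourly OD600 readings over 24 h tracked anaerobic gut bacterial monocultures grown at 37 °C in mGAM from OD600 0.05 with 20 µM compound (1% DMSO). After the minimum OD was set to 0, area under the growth curve was normalised to the plate median of solvent-only wells, or to row and column medians on the industrial chemical plate. Values are medians of three biological replicates grown on separate days.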

Bacteroides caccae = test system: Bacteroides caccae
Procedure, shortened: as §1

Bacteroides clarus = test system: Bacteroides clarus
Procedure, shortened: as §1

Bacteroides dorei = test system: Bacteroides dorei
Procedure, shortened: as §1

Bacteroides stercoris = test system: Bacteroides stercoris
Procedure, shortened: as §1

[1] = test system: Bacteroides thetaiotaomicron
Procedure, shortened: as §1

Bacteroides uniformis = test system: Bacteroides uniformis
Procedure, shortened: as §1

[2] = test system: Bifidobacterium longum subsp. longum
Procedure, shortened: as §1

Clostridium difficile = test system: Clostridium difficile
Procedure, shortened: as §1

Collinsella aerofaciens = test system: Collinsella aerofaciens
Procedure, shortened: as §1

Coprococcus comes = test system: Coprococcus comes
Procedure, shortened: as §1

Escherichia coli ED1a = test system: Escherichia coli ED1a
Procedure, shortened: as §1

Escherichia coli IAI1 = test system: Escherichia coli IAI1
Procedure, shortened: as §1

Eubacterium rectale = test system: Eubacterium rectale
Procedure, shortened: as §1

[3] = test system: Fusobacterium nucleatum subsp. animalis
Procedure, shortened: as §1

Lactobacillus gasseri = test system: Lactobacillus gasseri
Procedure, shortened: as §1

Lactobacillus paracasei = test system: Lactobacillus paracasei
Procedure, shortened: as §1

Odoribacter splanchnicus = test system: Odoribacter splanchnicus
Procedure, shortened: as §1

[4] = test system: Parabacteroides distasonis
Procedure, shortened: as §1

Parabacteroides merdae = test system: Parabacteroides merdae
Procedure, shortened: as §1

Measured: growth AUC

CCOCCc1ccc(OCCNc2ncnc(CC)c2Cl)c(C)c1C
inactive: Akkermansia muciniphila 0.937 | Bacteroides caccae 0.929 | Bacteroides clarus 0.883 | Bacteroides dorei 0.942 | Bacteroides stercoris 0.975 | [1] 0.915 | Bacteroides uniformis 0.887 | [2] 0.923 | Clostridium difficile 0.998 | Collinsella aerofaciens 0.94 | Coprococcus comes 0.978 | Escherichia coli ED1a 0.999 | Escherichia coli IAI1 0.961 | Eubacterium rectale 0.846 | [3] 1.07 | Lactobacillus gasseri 0.883 | Lactobacillus paracasei 0.929 | Odoribacter splanchnicus 1.01 | [4] 0.903 | Parabacteroides merdae 0.92

CCc1nc2ncnn2c(N)c1CCCCCC(=O)O.Cl
inactive: Akkermansia muciniphila 1.06 | Bacteroides caccae 1.03 | Bacteroides clarus 1.07 | Bacteroides dorei 1.03 | Bacteroides stercoris 1.14 | [1] 0.988 | Bacteroides uniformis 1.02 | [2] 0.963 | Clostridium difficile 1.01 | Collinsella aerofaciens 0.996 | Coprococcus comes 1.03 | Escherichia coli ED1a 1.02 | Escherichia coli IAI1 1.04 | Eubacterium rectale 1.11 | [3] 1.14 | Lactobacillus gasseri 1.08 | Lactobacillus paracasei 0.977 | Odoribacter splanchnicus 1.04 | [4] 0.99 | Parabacteroides merdae 1.06

COc1nc(OC)nc(C(=O)c2cccc(F)c2N(C)S(=O)(=O)C(F)F)n1
inactive: Akkermansia muciniphila 0.993 | Bacteroides caccae 1 | Bacteroides clarus 1 | Bacteroides dorei 1 | Bacteroides stercoris 1.07 | [1] 1.01 | Bacteroides uniformis 1.03 | [2] 1.03 | Clostridium difficile 1.04 | Collinsella aerofaciens 1.04 | Coprococcus comes 1.03 | Escherichia coli ED1a 0.999 | Escherichia coli IAI1 0.986 | Eubacterium rectale 1.18 | [3] 1.05 | Lactobacillus gasseri 1.02 | Lactobacillus paracasei 0.977 | Odoribacter splanchnicus 0.892 | [4] 1.03 | Parabacteroides merdae 0.927

CCOCN(C(=O)C(=O)O)c1c(C)cccc1CC
inactive: Akkermansia muciniphila 0.978 | Bacteroides caccae 1.01 | Bacteroides clarus 0.989 | Bacteroides dorei 1.02 | Bacteroides stercoris 1.02 | [1] 1.01 | Bacteroides uniformis 1.01 | [2] 1.01 | Clostridium difficile 0.986 | Collinsella aerofaciens 1.02 | Coprococcus comes 1.01 | Escherichia coli ED1a 1 | Escherichia coli IAI1 0.996 | Eubacterium rectale 0.989 | [3] 1.03 | Lactobacillus gasseri 0.989 | Lactobacillus paracasei 1.05 | Odoribacter splanchnicus 0.991 | [4] 1.02 | Parabacteroides merdae 1.01

COCCCNc1nc(NC(C)C)nc(SC)n1
inactive: Akkermansia muciniphila 0.847 | Bacteroides caccae 0.981 | Bacteroides clarus 0.976 | Bacteroides dorei 0.989 | Bacteroides stercoris 0.977 | [1] 0.957 | Bacteroides uniformis 0.982 | [2] 0.985 | Clostridium difficile 0.963 | Collinsella aerofaciens 0.993 | Coprococcus comes 0.963 | Escherichia coli ED1a 1.01 | Escherichia coli IAI1 0.986 | Eubacterium rectale 0.914 | [3] 0.904 | Lactobacillus gasseri 1.04 | Lactobacillus paracasei 0.943 | Odoribacter splanchnicus 0.954 | [4] 1.01 | Parabacteroides merdae 0.992

COc1cc(OC)nc(NC(=O)NS(=O)(=O)c2c(Cl)nc3ccccn23)n1
inactive: Akkermansia muciniphila 1.06 | Bacteroides caccae 1.02 | Bacteroides clarus 1 | Bacteroides dorei 1.02 | Bacteroides stercoris 1.1 | [1] 1 | Bacteroides uniformis 1.02 | [2] 1.02 | Clostridium difficile 1 | Collinsella aerofaciens 1.03 | Coprococcus comes 0.981 | Escherichia coli ED1a 1.01 | Escherichia coli IAI1 1.01 | Eubacterium rectale 1.01 | [3] 1.13 | Lactobacillus gasseri 1.06 | Lactobacillus paracasei 1.11 | Odoribacter splanchnicus 0.984 | [4] 1.02 | Parabacteroides merdae 1.04

CCCCCCC(C)OC(=O)C(C)Oc1ccc(Cl)cc1C (stereo not given)
inactive: Akkermansia muciniphila 0.913 | Bacteroides caccae 0.996 | Bacteroides clarus 0.973 | Bacteroides dorei 0.983 | Bacteroides stercoris 0.983 | [1] 1 | Bacteroides uniformis 1.02 | [2] 0.848 | Clostridium difficile 1.01 | Collinsella aerofaciens 0.968 | Coprococcus comes 0.994 | Escherichia coli ED1a 0.985 | Escherichia coli IAI1 0.999 | Eubacterium rectale 0.96 | [3] 0.956 | Lactobacillus gasseri 1 | Lactobacillus paracasei 0.909 | Odoribacter splanchnicus 1.03 | [4] 1.01 | Parabacteroides merdae 0.989

CC(C)N(C(=O)CS(=O)(=O)[O-])c1ccccc1.[Na+]
inactive: Akkermansia muciniphila 1.01 | Bacteroides caccae 1.02 | Bacteroides clarus 1.02 | Bacteroides dorei 1.04 | Bacteroides stercoris 0.909 | [1] 0.955 | Bacteroides uniformis 1.05 | [2] 1.29 | Clostridium difficile 1.06 | Collinsella aerofaciens 0.967 | Coprococcus comes 0.982 | Escherichia coli ED1a 0.978 | Escherichia coli IAI1 0.988 | Eubacterium rectale 1.07 | [3] 1.09 | Lactobacillus gasseri 0.948 | Lactobacillus paracasei 1 | Odoribacter splanchnicus 0.981 | [4] 0.96 | Parabacteroides merdae 1
